The values that follow come from article PMC5540273 (PLoS ONE, 2017).

pKd: −log10 of the molar value.
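Also: kd values determined as follow-up on hits from a single-replicate KINOMEscan panel screen.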

One test has as its system MARK2.
In turn, `O=c1cc(N2CCOCC2)nc2n(Cc3cccc(Cl)c3)ccn12` [GSK2296823] showed a negative-log Kd (pKd) below 5.00.
The molecule `Cl.Cn1ccc(-c2cccc(Nc3ccnc4cc(-c5nccs5)ccc34)c2)n1` [GW525701] had a pKd below 5.00.
In turn, `CCn1c(-c2ccncc2)nc2cnccc21` [SB-735216] showed a pKd below 5.00.

Another test concerns T1, MEK5.
T1 construct: gene MAP2K5
The molecule `Cn1ccc2ncnc(Nc3ccc(Oc4cccc(Cl)c4)c(Cl)c3)c21` had a pKd of 7.60.
Same read-out and setting: the result for `COc1cc2c(Nc3cccc(NC(=O)c4ccccc4)c3)ncnc2cc1OCCCN1CCOCC1` [GSK223810] reads 6.03.
The molecule `Cl.Cn1ccc(-c2cccc(Nc3ccnc4cc(-c5nccs5)ccc34)c2)n1` [GW525701] had a pKd of 6.02.
On the same count and under the same terms, the result for `CC(=O)Nc1n[nH]c2ncc(-c3ccccc3)cc12` [SB-548492] reads 6.54.
On the same count and under the same terms, the figure for `Cl.c1ccc(Cn2ccc3cc(Nc4ncnc5ccccc45)ccc32)cc1` [GW275568] is 6.11.
Molecule `COc1cc2ncnc(Nc3ccc(OCc4ccccc4Br)c(Cl)c3)c2cc1OC.Cl` [GI261590] showed a pKd of 7.01.
The same measure, in the same setting: the figure for `OCCOCCn1ccc2ncnc(Nc3ccc(Oc4cccc(Cl)c4)c(Cl)c3)c21` is 6.70; for `O=C(Nc1n[nH]c2nc(-c3ccco3)c(Br)cc12)c1ccc(CN2CCCC2)cc1.O=C(O)[C@H](O)[C@@H](O)C(=O)O` [SB-742352] it is 6.26; for `Oc1ccc2ncnc(Nc3ccc(OCc4ccccc4)cc3)c2c1` [GI262866] it is 7.09.
In the case of `COc1ccc(-c2oc3ncnc(N)c3c2-c2ccc(OC)cc2)cc1` [SB-589132], the negative logarithm of the Kd (pKd) is 5.52.
`O=C(CCO)NCCn1ccc2ncnc(Nc3ccc(Oc4cccc(C(F)(F)F)c4)c(Cl)c3)c21` gave a pKd of 7.82.
On the same count and under the same terms, the result for `CS(=O)(=O)CCNCc1ccc(-c2ccc3ncnc(Nc4ccc(OCc5ccccc5)c(Cl)c4)c3c2)o1.Cl` [GW574783] reads 6.00.
For the molecule `CCc1nc(-c2cccc(N(C)S(=O)(=O)c3ccccc3)c2)c(-c2ccnc(Nc3ccc(N4CCN(C(C)=O)CC4)nc3)n2)s1` [GSK1645895], the negative logarithm of the Kd (pKd) was 8.15.
With `Cl.c1ccc(Cn2ncc3cc(Nc4ncnc5ccccc45)ccc32)cc1` [GW273749], the negative logarithm of the Kd (pKd) was 7.05.

Usually pKd stands for the negative decadic logarithm of the Kd, by convention in mol/L. Low values mean a high Kd, high ones a low Kd.
